# Results published in PubChem BioAssay (EPA / NIEHS).
# Activity calls are given as the source filed them. How the source made its calls: active means hit-call score of the fitted dose curve at least 0.9, where 1 is the maximum; inactive means score below 0.9.
# Read-out: TIMP metallopeptidase inhibitor 1 (TIMP1), TIMP1 (gene 7076)
# Assay: BSK_MyoF_TIMP1: BioMAP Diversity Plus: MyoF Assay for TIMP metallopeptidase inhibitor 1 (TIMP1) Biomarker Activity (AID 2284269)
# Conditions: primary human lung fibroblasts
# Method: BSK_MyoF is a cell-based, multiplexed-readout assay that uses lung fibroblasts, […], with measurements taken at 24 hours after chemical dosing in a microplate: 96-well plate.BSK_MyoF_TIMP1 is an assay component measured in the BSK_MyoF assay. It measures TIMP-1 antibody related to regulation of gene expression using ELISA technology.Data from the assay component BSK_MyoF_TIMP1 was analyzed at the endpoint, BSK_MyoF_TIMP1, in the positive analysis fitting direction relative to DMSO as the negative control and baseline of activity. Using a type of binding reporter, gain or loss-of-signal activity can be used to understand protein changes. To generalize the intended target to other relatable targets, this assay endpoint is annotated to the 'protease' intended target family, where the subfamily is 'matrix metalloproteinase'.
# The levels of cell surface (or secreted, indicated by the prefix "s") biomarker endpoints were measured by ELISA. Overt cytotoxicity to cells in confluent adherent cultures (all systems other than the BT system) was assessed by measuring total protein levels using sulforhodamine B (SRB) staining in parallel cultures at the time of biomarker measurements, indicated as SRB endpoints. For proliferation assays for adherent cell types, individual cell types are cultured at sub-confluence and relative cell numbers quantified by SRB staining at time points optimized for each system (48 h: 3C and CASM3C systems; 72 h: BT and HDF3CGF systems; 96 h: SAg system). SRB was performed by staining cells with 0.1% SRB after fixation with 10% TCA and reading wells at 560 nm.Viability and proliferation of PBMC (T cells) was quantified by Alamar Blue reduction for the SAg and BT systems. For PBMC viability (referred to as PBMC Cytotoxicity within the assay endpoint names), cells were plated (75,000/well in a 96-well plate) and then chemical samples added for 1 h before addition of activators, SEB and TSST-1 (20 ng/mL final concentration each). Cells were incubated for 90 h. Then, Alamar Blue (20 uL/well) (Invitrogen, Cat DAL1100) was added for 6 h, and the plates were read with a fluorescence microplate reader at 546/580 nm (excitation/emission). For PBMC proliferation, cells were plated and activated as above but incubated for only 16 h prior to addition of Alamar Blue. Plates were read after 6 h.
Compound,outcome,AC50
CCc1c(C)cc(N)c(CC)c1N,inactive,–
O=C(O)C[C@H](O)C[C@H](O)/C=C/c1c(C2CC2)nc2ccccc2c1-c1ccc(F)cc1,inactive,–
O=C1OC2(c3cc(Br)c(O)c(Br)c3Oc3c2cc(Br)c(O)c3Br)c2c(Cl)c(Cl)c(Cl)c(Cl)c21,–,8.64 µM (active)
Cc1ccc(Nc2ccc(O)c3c2C(=O)c2ccccc2C3=O)cc1,inactive,–
CCCCCCCCC=O,inactive,–
O=C(O)c1cn(C2CC2)c2cc(N3CCNCC3)c(F)cc2c1=O,inactive,–
BrC1CCC(Br)C(Br)CCC(Br)C(Br)CCC1Br (stereo not drawn),inactive,–
O=[N+]([O-])c1cc(C(F)(F)F)ccc1Cl,inactive,–
CC(C)(COC(=O)c1ccccc1)COC(=O)c1ccccc1,inactive,–
CNC[C@H](O)c1cccc(O)c1,inactive,–
N#Cc1ccc(CC(=NNC(=O)Nc2ccc(OC(F)(F)F)cc2)c2cccc(C(F)(F)F)c2)cc1,inactive,–
CC1CCC(C(C)CS)CC1S (stereo not drawn),–,11.1 µM (active)
c1ccc2sc(SN(C3CCCCC3)C3CCCCC3)nc2c1,inactive,–
c1ccc2c(c1)c1cccc3ccc4cccc2c4c31,inactive,–
C=C(C)C(=O)O[C@H]1C[C@@H]2CC[C@@]1(C)C2(C)C,–,32.3 µM (active)
CCCCC(CC)COC(=O)/C=C\C(=O)OCC(CC)CCCC (stereo not drawn),inactive,–
CC(C)c1ccc(C(C)C)cc1,inactive,–
CC1COc2ccccc2N1C(=O)C(Cl)Cl (stereo not drawn),–,4.69 µM (active)
CC(C)Oc1ccccc1O,inactive,–

Compound,outcome,AC50
Nc1cc([N+](=O)[O-])ccc1Cl,inactive,–
CCCCC/C=C/C=C/C=O,–,34.2 µM (active)
O=P(c1ccccc1)(c1ccccc1)c1ccccc1,inactive,–
COC(=O)c1ccc(C)cc1,inactive,–
CN(CCOc1ccc(CC2SC(=O)NC2=O)cc1)c1ccccn1 (stereo not drawn),inactive,–
CCCCCCCCCC=O,inactive,–
Cc1ccc2n[nH]nc2c1,inactive,–
CC(=O)O[C@]1(C(C)=O)CC[C@H]2[C@@H]3C[C@H](C)C4=CC(=O)CC[C@]4(C)[C@H]3CC[C@@]21C,inactive,–
Cc1ccc(O)c(C(C)(C)C)c1,–,33.7 µM (active)
O=C=NC1CCC(CC2CCC(N=C=O)CC2)CC1 (stereo not drawn),inactive,–
C#C[C@]1(O)CC[C@H]2[C@@H]3CCC4=Cc5oncc5C[C@]4(C)[C@H]3CC[C@@]21C,–,35.8 µM (active)
C=C[Si](OCC)(OCC)OCC,inactive,–
CC(=O)/C=C/C1=C(C)CCCC1(C)C,inactive,–
O=C(O)c1cn(-c2ccc(F)cc2)c2cc(N3CCNCC3)c(F)cc2c1=O,inactive,–
O=C1CCCCCCCCCCCCCCO1,inactive,–
CCn1c2ccccc2c2cc(N)ccc21,inactive,–
CCCCC(CC)COCCC#N (stereo not drawn),inactive,–
CC(=O)Nc1ccccc1O,inactive,–
CCCCCCCCCCCCCCCCCC(=O)OCC(CC)CCCC (stereo not drawn),inactive,–
